Among the data in ChEMBL document CHEMBL1961873, “Compounds: GSK PKIS; Assays: Nanosyn kinase panel” (2012) are inhibition values, retold here.

Experiment [1] addresses T1, Serine/threonine-protein kinase TBK1 (Homo sapiens) (UniProt Q9UHD2).
T1 sequence (whole entry): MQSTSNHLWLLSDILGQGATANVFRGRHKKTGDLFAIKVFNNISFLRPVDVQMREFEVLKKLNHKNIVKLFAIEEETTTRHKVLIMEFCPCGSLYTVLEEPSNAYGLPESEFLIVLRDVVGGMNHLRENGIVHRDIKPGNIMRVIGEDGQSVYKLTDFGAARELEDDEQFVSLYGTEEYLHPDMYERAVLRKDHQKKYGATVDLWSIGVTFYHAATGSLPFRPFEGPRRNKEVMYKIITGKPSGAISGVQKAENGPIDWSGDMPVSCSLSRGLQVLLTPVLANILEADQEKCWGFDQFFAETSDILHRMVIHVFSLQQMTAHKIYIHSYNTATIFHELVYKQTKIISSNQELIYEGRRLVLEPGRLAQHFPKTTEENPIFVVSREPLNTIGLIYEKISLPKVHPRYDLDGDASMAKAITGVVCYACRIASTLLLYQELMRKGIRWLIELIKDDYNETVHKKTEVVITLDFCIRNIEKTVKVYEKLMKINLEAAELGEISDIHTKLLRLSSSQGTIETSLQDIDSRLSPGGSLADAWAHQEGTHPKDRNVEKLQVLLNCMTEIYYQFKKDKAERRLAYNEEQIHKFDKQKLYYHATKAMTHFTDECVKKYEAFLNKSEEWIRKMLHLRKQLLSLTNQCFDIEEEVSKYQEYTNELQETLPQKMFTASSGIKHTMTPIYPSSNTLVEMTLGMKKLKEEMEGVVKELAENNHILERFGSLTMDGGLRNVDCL
The following applies: at 1 µM.

In experiment [2] the target is T2, Testis-specific serine/threonine-protein kinase 1 (Homo sapiens) (UniProt Q9BXA7).
T2 sequence (whole entry): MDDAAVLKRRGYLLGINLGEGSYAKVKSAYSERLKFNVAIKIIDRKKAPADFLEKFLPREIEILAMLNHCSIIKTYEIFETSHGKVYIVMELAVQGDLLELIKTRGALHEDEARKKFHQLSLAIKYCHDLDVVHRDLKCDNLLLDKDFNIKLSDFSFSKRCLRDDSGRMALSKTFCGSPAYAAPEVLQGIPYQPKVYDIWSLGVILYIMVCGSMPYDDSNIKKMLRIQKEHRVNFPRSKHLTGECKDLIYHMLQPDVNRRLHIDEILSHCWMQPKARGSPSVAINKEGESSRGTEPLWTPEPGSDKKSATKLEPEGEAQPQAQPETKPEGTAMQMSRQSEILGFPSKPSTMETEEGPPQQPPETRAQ
The following applies: at 0.1 µM.

Experiment [3] has as its target T2, Testis-specific serine/threonine-protein kinase 1 (Homo sapiens). The conditions noted are these: at 1 µM.
For experiment [4], the target named is T3, Testis-specific serine/threonine-protein kinase 2 (Homo sapiens) (UniProt Q96PF2).
T3 sequence (whole entry): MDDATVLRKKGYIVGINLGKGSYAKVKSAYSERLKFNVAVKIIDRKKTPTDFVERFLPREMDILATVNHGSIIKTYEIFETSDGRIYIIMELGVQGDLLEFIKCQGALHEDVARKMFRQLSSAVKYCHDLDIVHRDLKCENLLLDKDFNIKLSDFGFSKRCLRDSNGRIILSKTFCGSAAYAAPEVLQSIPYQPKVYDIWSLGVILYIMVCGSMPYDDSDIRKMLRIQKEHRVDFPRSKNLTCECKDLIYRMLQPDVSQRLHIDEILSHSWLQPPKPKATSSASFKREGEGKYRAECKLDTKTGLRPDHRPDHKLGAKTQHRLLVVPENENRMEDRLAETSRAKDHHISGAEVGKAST
The conditions noted are these: at 0.1 µM.

Experiment [5] concerns the target T3, Testis-specific serine/threonine-protein kinase 2 (Homo sapiens). The following applies: at 1 µM.
Experiment [6] has as its target Casein kinase I isoform alpha (Homo sapiens) (UniProt P48729). The conditions noted are these: at 0.1 µM.
For experiment [7] the target is unchanged. The conditions noted are these: at 1 µM.
Experiment [8] has as its target Casein kinase I isoform gamma-1 (Homo sapiens) (UniProt Q9HCP0). The following applies: at 0.1 µM.
For experiment [9] the target is unchanged. The following applies: at 1 µM.
In experiment [10] the target is Casein kinase I isoform gamma-2 (Homo sapiens) (UniProt P78368). The conditions noted are these: at 0.1 µM.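 Also: values are mean inhibition figures reported as part of the GSK PKIS dataset.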

Where “and” joins values, the source holds several entries; their conditions need not be identical. Equal values may be shown once.

Chain of Casein kinase I isoform gamma-1 (Homo sapiens) (Q9HCP0 whole entry, looked up, canonical isoform): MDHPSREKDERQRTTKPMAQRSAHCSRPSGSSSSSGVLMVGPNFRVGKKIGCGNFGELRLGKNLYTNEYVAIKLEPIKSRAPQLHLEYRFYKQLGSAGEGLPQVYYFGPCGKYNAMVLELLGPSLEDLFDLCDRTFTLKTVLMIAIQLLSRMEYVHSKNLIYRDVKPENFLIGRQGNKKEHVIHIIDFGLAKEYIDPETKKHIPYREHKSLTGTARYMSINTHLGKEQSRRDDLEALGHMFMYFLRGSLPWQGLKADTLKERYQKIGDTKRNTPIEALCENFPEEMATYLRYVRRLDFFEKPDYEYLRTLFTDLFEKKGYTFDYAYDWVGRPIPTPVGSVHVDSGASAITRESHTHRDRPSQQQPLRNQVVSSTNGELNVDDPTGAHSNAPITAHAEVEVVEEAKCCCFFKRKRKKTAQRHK
Chain of Casein kinase I isoform alpha (Homo sapiens) (P48729 2-337 limits assumed): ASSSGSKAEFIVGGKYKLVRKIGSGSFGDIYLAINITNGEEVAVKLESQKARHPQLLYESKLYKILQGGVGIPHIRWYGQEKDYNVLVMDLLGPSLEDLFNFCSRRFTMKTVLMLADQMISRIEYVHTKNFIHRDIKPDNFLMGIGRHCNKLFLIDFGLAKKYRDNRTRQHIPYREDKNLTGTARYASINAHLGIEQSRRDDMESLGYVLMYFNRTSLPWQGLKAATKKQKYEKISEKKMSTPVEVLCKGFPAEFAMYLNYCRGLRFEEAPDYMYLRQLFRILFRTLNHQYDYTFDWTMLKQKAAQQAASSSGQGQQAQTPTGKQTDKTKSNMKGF
Chain of Casein kinase I isoform gamma-2 (Homo sapiens) (P78368 whole entry, looked up, canonical isoform): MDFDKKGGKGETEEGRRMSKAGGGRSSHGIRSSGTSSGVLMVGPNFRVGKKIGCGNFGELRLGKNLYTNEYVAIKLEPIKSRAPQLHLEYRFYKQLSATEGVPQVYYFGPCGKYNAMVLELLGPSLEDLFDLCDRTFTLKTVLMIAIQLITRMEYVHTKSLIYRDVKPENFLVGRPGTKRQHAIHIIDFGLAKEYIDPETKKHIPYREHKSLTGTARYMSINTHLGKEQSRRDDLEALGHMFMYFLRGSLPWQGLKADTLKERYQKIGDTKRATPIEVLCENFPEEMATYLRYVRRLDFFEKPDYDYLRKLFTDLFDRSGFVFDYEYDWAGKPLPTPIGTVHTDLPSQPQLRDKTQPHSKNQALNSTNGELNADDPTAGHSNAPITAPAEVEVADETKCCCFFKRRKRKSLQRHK

Turning to `c1ccc(-c2n[nH]cc2-c2ccnc(-c3ccc(OCCn4ccnc4)cc3)c2)nc1`, the inhibition (as a rule, the drop in the measured response relative to a control, in per cent) worked out at 0.29% in experiment [1]; 1.73% in [2]; 2.8% in [3]; 2.08% in [4]; 1.93% in [5]; 3.33% in experiment [6]. The inhibition in experiment [7] worked out at 18.1%; in [8], 0.69%; in experiment [9] it was 3.14%; in experiment [10], 0.83%.
Consider `COc1c(C(N)=O)cc(-c2ccc(Cl)cc2)cc1-c1ccc(S(N)(=O)=O)cc1`, for which the inhibition in experiment [1] came out at 3.5%; in experiment [2], 4.67%; in [3] it was 5.11%; in experiment [4], 2.57%; in [5] it was 2.89%; in experiment [6], 5.95%. In addition, the inhibition came out at 12.6% in [7], 4.33% in experiment [8], 6.12% in experiment [9] and 4.61% in experiment [10].
In the case of `Cc1ccc(-c2cc3c(NC(=O)C4CC4)ncnc3o2)cc1`, the inhibition in experiment [1] was determined as 10.1%; in experiment [2], 3.8%; in experiment [3], 4.18%; in experiment [4], 1.75%; in experiment [5] it was 0.28%; in [6], 4.85%. Also, the inhibition in experiment [7] amounted to 5.25%; in experiment [8], 3.74%; in experiment [9], 4.78%; in [10] it was 2.32%.
For `CC1=C(C(=O)Nc2ccc3[nH]ncc3c2)C(c2ccc(F)cc2)N=C(c2ccc(C(F)(F)F)nc2)N1` (stereo not given), the inhibition is 2.03% in [1]; 1.72% in [2]; -0.03% in experiment [3]; 0.88% in [4]; -1.54% in experiment [5]; 0.89% in experiment [6]. The inhibition in experiment [7] is 2.81%; in [8], 3.19%; in [9], 2.72%; in experiment [10], 0.59%.
With `COc1ccccc1-c1cc(/C=C2\C(=O)Nc3ncc(Br)cc32)cc(Br)c1O`, the inhibition in [1] is 6.07%; in [2], 4.24%; in [3], 6.09%; in experiment [4] it was 2.5%; in experiment [5], 1.91%; in experiment [6], 2.91%. The inhibition amounted to 5.66% in experiment [7], 5.05% in experiment [8], 5.44% in experiment [9] and 3.14% in experiment [10].
Take `CS(=O)(=O)Nc1ccc(-c2ccc3c(NC(=O)C4CC4)n[nH]c3c2)cc1`: the inhibition in experiment [1] was 7.65%; in experiment [2], 2.9%; in experiment [3] it was 2.78%; in [4] it was 0.58%; in experiment [5], -0.76%; in [6] it was -2.5%. For the same molecule, the inhibition in experiment [7] is 3.8%; in experiment [8] it was 2.55%; in [9] it was 4.34%; in experiment [10], 1.91%.
For the molecule `O=C(O[C@H]1CN[C@H](C#Cc2cc3ncnc(Nc4ccc(OCc5cccc(F)c5)c(Cl)c4)c3s2)C1)N1CCOCC1`, the inhibition is 2.81% in experiment [1]; 4.44% in experiment [2]; 7.27% in [3]; 3.43% in experiment [4]; 5.27% in experiment [5]; 2.97% in [6]. Besides, the inhibition in [7] stood at 4.43%; in [8], 4.56%; in experiment [9] it was 5.41%; in experiment [10] it was 4.99%.
`NS(=O)(=O)c1cccc(N/C=C2\C(=O)Nc3ccccc32)c1`: the inhibition in experiment [1] was 14.4%; in experiment [2] it was 4.45%; in [3], 4.78%; in [4], 1.7%; in [5], 1.39%; in experiment [6], 8.16%. Besides, the inhibition in experiment [7] amounted to 21.6%; in [8], 4.71%; in [9], 10.6%; in [10], 3.71%.
Consider `CN1CCN(Cc2ccc(-c3cc4ncnc(Nc5ccc(OCc6cccc(F)c6)c(Cl)c5)c4s3)o2)CC1`, for which the inhibition was 2.76% and 4.14% in experiment [1]; 2.79% and 6.19% in [2]; 3.62% and 7.65% in experiment [3]; 0.34% and 4.58% in experiment [4]; 0.35% and 5.87% in [5]; 3.03% and 3.11% in experiment [6]. The inhibition in [7] was 4.88% and 3.62%; in [8] it was 2.79% and 5.01%; in experiment [9] it was 4.51% and 5.57%; in [10], 2.31% and 3.69%.
Turning to `CS(=O)(=O)CCNCc1ccc(-c2ccc3ncnc(Nc4ccc(OCc5ccccc5)cc4)c3c2)o1`, the inhibition amounted to 3.03% in experiment [1]; 3.31% in experiment [2]; 4.28% in [3]; 5.73% in [4]; 2.17% in [5]; 4.49% in experiment [6]. The inhibition is 1.55% in [7], 2.67% in experiment [8], 3.35% in [9] and 2.72% in experiment [10].
For the molecule `CN(C)CCNC(=O)Nc1ccc(N(C)c2ccnc(Nc3ccc(CS(C)(=O)=O)cc3)n2)cc1`, the inhibition is 5.74% in experiment [1]; 2.28% in experiment [2]; 5.73% in experiment [3]; 0.57% in experiment [4]; -1.45% in [5]; 2.02% in experiment [6]. Moreover, the inhibition in experiment [7] came to 5.94%; in experiment [8] it was 3.74%; in [9], 4.96%; in experiment [10], 4.73%.
Regarding `O=C(O[C@H]1CN[C@H](C#Cc2cc3ncnc(Nc4ccc5c(cnn5Cc5ccccc5)c4)c3s2)C1)N1CCOCC1`, the inhibition was 1.41% in experiment [1]; 0.75% in [2]; -0.13% in experiment [3]; -0.69% in experiment [4]; -1.3% in experiment [5]; -2.11% in experiment [6]. Moreover, the inhibition in experiment [7] was 0.76%; in experiment [8] it was -0.81%; in experiment [9], 0.82%; in experiment [10], -0.61%.
With `CS(=O)(=O)CCNCc1ccc(-c2ccc3ncnc(Nc4ccc(OCc5cccc(C(F)(F)F)c5)cc4)c3c2)o1`, the inhibition in [1] was 6.44%; in experiment [2] it was 5.83%; in experiment [3] it was 4.35%; in [4], 2.31%; in [5] it was 2.41%; in experiment [6], 5.05%. Moreover, the inhibition in [7] was determined as 6.4%; in [8], 3.46%; in experiment [9], 4.57%; in [10], 3.14%.
As for `Fc1cccc(COc2ccc(Nc3ncncc3C#Cc3ccccc3)cc2Cl)c1`, the inhibition in experiment [1] is 6.39%; in experiment [2] it was 3.55%; in experiment [3], 6.94%; in experiment [4], 2.49%; in experiment [5], 4.25%; in [6] it was 5.09%. Further, the inhibition in experiment [7] was found to be 7.86%; in experiment [8], 4.27%; in experiment [9] it was 4.53%; in [10] it was 3.09%.
With `N#Cc1ccc2c(-c3ccnc(NC4CC4)n3)c(-c3ccc(F)cc3)nn2c1`, the inhibition is 0.07% in experiment [1]; 1.44% in experiment [2]; -1.14% in [3]; 1.07% in experiment [4]; -0.63% in [5]; 3.72% in experiment [6]. Moreover, the inhibition in experiment [7] was found to be 30.1%; in experiment [8], 1.85%; in [9], 4.03%; in experiment [10], 2%.
